Experimental findings from PubChem BioAssay are described below.

Structures are written as SMILES. “And” between values parts separate entries of the source, which are not always exact repeats. Equal values may be shown once. For some of these results: Entries with a potency or affinity are not part of this list. Where a structure was tested more than once in an assay, its records may differ in their call. The source made the active and inactive calls. Cut-off read from the data, not from the text of the source, unless noted: active = parasite load remaining mostly below about 12% (no sharp cut-off); inactive = mostly above about 10%.

Experiment [1] can be described thus: blockers of polyQ-driven CASP3 activation – cell-based (AID 1583). The settings on record: polyglutamine-induced caspase-3 activation, cell assay; stronger effect = higher value;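 tested at 10 µM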.
The nature of experiment [2]: yeast 75Q aggregation reduction – 75Q-TubU reporter (AID 1593). The settings on record: Yeast 75Q polyglutamine aggregation reporter.
The nature of experiment [3]: restoration of touch response, mutant HTT neurons – whole organism, C. elegans mechanosensory neurons, N-terminal huntingtin (AID 1599). The settings on record: C. elegans polyQ-huntingtin mechanosensory neurons, stronger effect = higher value.
The nature of experiment [4]: blockers of cytochrome c efflux from mitochondria – biochemical, purified mitochondria (AID 1603).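 Note: mouse liver mitochondria challenged with calcium chloride; signal normalized to the plate average as 100%.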 The note with it: stronger effect = lower value.
A short description of experiment [5]: polyglutamine aggregate formation blockers (AID 1604). The settings on record: polyglutamine-induced protein aggregation inhibition assay; stronger effect = higher value; tested at 2.5 µM.
Experiment [6] can be described thus: glutamate transport activators, MN-1 cells, MN-1 cell line (AID 1612).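 Note: tested at 1 µM final; 0% = mean of DMSO vehicle wells on each plate; positive means more glutamate uptake than control and negative means less.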 The settings on record: MN-1 motor neuron cells, stronger effect = higher value.
The nature of experiment [7]: GFP-Q80 aggregate reduction, neuronal-like cells, cell-based, NGF-treated PC12, GFPQ80 (AID 1614).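 Note: lower means fewer inclusions and 0 means no inclusions at all.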 The settings on record: PC12 NGF-treated GFP-polyQ80 inclusion reduction.
Experiment [8] is described as follows: 75Q-TubH aggregate inhibition, S. cerevisiae, yeast (AID 1616). The settings on record: S. cerevisiae 75Q-TubH polyglutamine aggregation suppression; stronger effect = higher value.
Experiment [9] is described as follows: P. berghei load reduction in hepatocytes – cell-based, HepG2, luciferase luminescence, HepG2 viability, primary screen (AID 624349).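 Note: 100% = mean of DMSO negative control wells on the same plate.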 The settings on record: P. berghei liver stage in HepG2, luciferase luminescence, concentration not given here; parasite load remaining: stronger effect = lower value; viability: measured here: HepG2 viability without parasites.
Experiment [10] concerns the target 6-phosphogluconate dehydrogenase, decarboxylating (Homo sapiens) (UniProt P52209). Kind of experiment: inhibition of human phosphogluconate dehydrogenase – biochemical, recombinant enzyme, NADPH absorbance, primary screen (AID 1159550;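 active = at least 20% inhibition of 6-phosphogluconate dehydrogenase activity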). The settings on record: recombinant 6PGD, NADPH absorbance 341 nm; at 10 µM; stronger effect = higher value.
Experiment [11] can be described thus: EMT-state selective cytotoxicity in co-culture – imaging, PC-3E GFP, TEM4-18 mCherry, primary screen (AID 1345086;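 active = compounds killing one labelled cell type while sparing the other, by normalised counts and ratio limits, not self-fluorescent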;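 for all read-outs here: cells exposed to compound for 72 h before imaging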;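 for red/green cell ratio (normalised): normalised mesenchymal count divided by normalised epithelial count so high means epithelial killing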). The note with it: PC-3E GFP / TEM4-18 mCherry co-culture, imaging cell counts, at 1 µM; for red/green cell ratio (normalised): actives lie on both sides, counts scaled to control wells, 1 = unselective.
The nature of experiment [12]: viability loss with induced miR-34 in A549 – imaging, A549 dox-inducible miR-34, nuclei and caspase counts, primary screen (AID 1347080;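 active = compounds whose cell count with miR-34 switched on is under 0.7 times the count with it off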). The note with it: A549 miR-34 inducible, Hoechst nuclei count, 48 h.
Experiment [13] concerns the target NAD(+) hydrolase SARM1 (Homo sapiens) (UniProt Q6SZW1). Briefly: blocking NAD cleavage by SARM1 SAM-TIR – cell lysate, NAD-Glo luminescence (AID 1508614;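 active = compound whose remaining NAD level is above about 45 nM, limit read from the data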;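 note: higher remaining NAD means stronger inhibition of SARM1 NADase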). The note with it: SAM-TIR HEK293T lysate NADase, at 1 µM, stronger effect = higher value.
Experiment [14] addresses Mitogen-activated protein kinase 7 (Homo sapiens) (UniProt Q13164). Briefly: Gal4-ERK5 driven luciferase induction – cell-based, HTS, primary screen (AID 1508626;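 active = luciferase signal above three times the same-plate solvent-only control wells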;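 note: luciferase driven by Gal4-ERK5 fusion binding five Gal4 sites before minimal TATA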). The settings on record: HeLa Gal4-ERK5 transactivation, 18 h, at 5 µM, stronger effect = higher value.
Experiment [15] can be described thus: compounds altering circadian rhythm period length – cell-based, LOPAC library, luminescence reporter (AID 2774; call rule not given here;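 note: values are relative to mean of DMSO wells on each plate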). The note with it: circadian reporter cells, at 7 µM, actives lie on both sides.
Experiment [16] is described as follows: compounds altering viability of human ES cells (AID 493140; call rule not given here;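 note: cells exposed to compounds for four days before counting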). The note with it: human embryonic stem cell survival screen; stronger effect = higher value.
Experiment [17] in a line: blockers of cellular phospholipid synthesis – cell-based, LOPAC library, screen 4, primary screen (AID 1347384; call rule not given here). The note with it: animal cells, phospholipid biosynthesis inhibition screen; at 10 µM.
Experiment [18] can be described thus: MELAS cybrid and Rieske KO viability enhancers – cell-based, MELAS cybrids, Rieske KO mouse fibroblasts, CellTiter-Glo, primary screen (AID 1508586;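 active = mean z-score across replicates of 1.96 or higher in either the MELAS or the Rieske mutant cell line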;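 note: z relative to plate mean and SD of compound and empty wells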). The settings on record: low glucose.
Experiment [19] can be described thus: galactose survival enhancers in mitochondrial complex I cybrids – cell-based, galactose medium, ATP luminescence, primary screen (AID 1645843;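 active = z-score of at least 1.8 in each of two replicates, scored against plate mean and spread of sample wells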;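 note: positive z means more ATP and so rescue of galactose-driven cybrid death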). The note with it: complex I mutant cybrid cells, 72 h, stronger effect = higher value.
Setting [20] is: measured here: epithelial PC-3E GFP cell survival.
[21] abbreviates: measured here: mesenchymal TEM4-18 mCherry cell survival.
The mark [22] stands for this setting: stronger effect = lower value, cell number ratio, induced over uninduced.
Where [23] appears, read: measured here: relative caspase fold change +Dox/-Dox.
[24] abbreviates: measured here: total cells with miR-34 induction, stronger effect = lower value.
[25] abbreviates: measured here: total cells without miR-34 induction.

Sequence of Mitogen-activated protein kinase 7 (Homo sapiens) (Q13164 whole entry, looked up, the tested form may be a part): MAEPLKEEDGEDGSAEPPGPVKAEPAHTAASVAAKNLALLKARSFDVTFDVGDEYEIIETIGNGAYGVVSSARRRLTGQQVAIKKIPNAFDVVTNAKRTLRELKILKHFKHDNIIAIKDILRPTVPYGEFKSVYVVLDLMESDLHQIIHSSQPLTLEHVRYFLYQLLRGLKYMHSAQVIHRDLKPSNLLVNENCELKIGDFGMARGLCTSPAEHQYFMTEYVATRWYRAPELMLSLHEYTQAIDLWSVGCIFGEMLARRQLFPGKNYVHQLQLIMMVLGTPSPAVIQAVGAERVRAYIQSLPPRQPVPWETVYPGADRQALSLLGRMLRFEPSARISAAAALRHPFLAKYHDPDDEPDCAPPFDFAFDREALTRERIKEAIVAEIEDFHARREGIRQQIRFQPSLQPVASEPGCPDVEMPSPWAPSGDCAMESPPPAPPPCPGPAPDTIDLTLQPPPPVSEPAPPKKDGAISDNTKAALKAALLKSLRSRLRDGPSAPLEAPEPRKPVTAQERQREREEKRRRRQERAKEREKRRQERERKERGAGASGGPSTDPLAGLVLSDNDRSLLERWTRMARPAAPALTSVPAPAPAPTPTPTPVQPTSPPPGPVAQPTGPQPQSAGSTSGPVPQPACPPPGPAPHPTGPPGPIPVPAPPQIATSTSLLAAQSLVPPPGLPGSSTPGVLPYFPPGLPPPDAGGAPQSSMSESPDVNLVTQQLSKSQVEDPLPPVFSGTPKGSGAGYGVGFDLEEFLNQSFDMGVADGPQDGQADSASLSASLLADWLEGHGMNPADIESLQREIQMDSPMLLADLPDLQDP
Sequence of NAD(+) hydrolase SARM1 (Homo sapiens) (Q6SZW1 whole entry, looked up, the tested form may be a part): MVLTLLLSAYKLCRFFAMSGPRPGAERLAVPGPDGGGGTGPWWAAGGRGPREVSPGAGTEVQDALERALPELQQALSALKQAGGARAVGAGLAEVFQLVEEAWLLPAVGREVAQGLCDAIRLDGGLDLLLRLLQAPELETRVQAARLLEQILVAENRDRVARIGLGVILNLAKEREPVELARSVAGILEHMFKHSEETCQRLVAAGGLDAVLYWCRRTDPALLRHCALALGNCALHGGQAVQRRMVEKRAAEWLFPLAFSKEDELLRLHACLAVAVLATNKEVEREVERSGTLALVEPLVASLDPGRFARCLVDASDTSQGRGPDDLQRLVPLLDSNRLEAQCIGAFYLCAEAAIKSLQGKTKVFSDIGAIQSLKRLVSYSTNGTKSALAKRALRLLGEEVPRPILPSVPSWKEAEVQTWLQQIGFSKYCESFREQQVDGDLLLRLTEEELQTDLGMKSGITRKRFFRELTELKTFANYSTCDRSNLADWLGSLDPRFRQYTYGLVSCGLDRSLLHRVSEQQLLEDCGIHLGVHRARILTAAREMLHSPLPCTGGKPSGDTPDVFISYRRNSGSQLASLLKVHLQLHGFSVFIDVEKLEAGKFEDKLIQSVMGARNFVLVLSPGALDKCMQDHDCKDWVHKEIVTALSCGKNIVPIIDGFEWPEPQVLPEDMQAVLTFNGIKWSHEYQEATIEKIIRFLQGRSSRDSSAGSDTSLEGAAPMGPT
Sequence of 6-phosphogluconate dehydrogenase, decarboxylating (Homo sapiens) (P52209 whole entry, looked up): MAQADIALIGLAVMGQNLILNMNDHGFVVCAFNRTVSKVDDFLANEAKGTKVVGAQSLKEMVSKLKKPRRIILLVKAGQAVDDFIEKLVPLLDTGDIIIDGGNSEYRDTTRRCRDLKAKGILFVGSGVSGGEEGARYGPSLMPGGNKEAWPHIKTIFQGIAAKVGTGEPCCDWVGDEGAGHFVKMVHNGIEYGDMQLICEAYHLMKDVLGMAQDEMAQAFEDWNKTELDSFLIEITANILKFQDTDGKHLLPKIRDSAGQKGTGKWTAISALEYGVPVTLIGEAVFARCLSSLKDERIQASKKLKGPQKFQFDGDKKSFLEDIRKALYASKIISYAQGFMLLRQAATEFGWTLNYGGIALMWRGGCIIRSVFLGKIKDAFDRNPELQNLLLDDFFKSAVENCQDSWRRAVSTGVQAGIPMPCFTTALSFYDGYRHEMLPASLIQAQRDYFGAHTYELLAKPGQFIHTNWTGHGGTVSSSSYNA

For the compound `CC1(C)S[C@@H]2C(N3C(=O)[C@@H](c4ccccc4)NC3(C)C)C(=O)N2[C@H]1C(=O)O` (some centres undefined), the inhibition in experiment [1] is 4.02%; in [10], -0.481% (inactive). The compound also showed a score in experiment [2] of 1.26. The compound also had a rescue above control in experiment [3] of -1.6. Moreover, in experiment [4], the cytochrome c release ratio turned out to be 0.9. Also, in experiment [5], the inhibition of aggregation turned out to be 49.2%. Further, the glutamate uptake change in [6] amounted to 4.63%. In addition, in experiment [7], the inclusion score worked out at 2. The compound further yielded an aggregation suppression score in experiment [8] of 1.31. Moreover, in experiment [9], the parasite load remaining is 110% (inactive) and 71.1% (inactive). Besides, the viability in experiment [9] is 76.4% and 94.5%. The red/green cell ratio (normalised) in [11] is 1.14 (inactive). Moreover, the normalised cell number in experiment [11] (setting [20]) was determined as 0.94; in experiment [11] (setting [21]), 1.08. For the same compound, the results for the fold change in experiment [12] (setting [22]) and in experiment [12] (setting [23]) were 0.886 (inactive) and 0.799, respectively. In addition, the cell count in experiment [12] (setting [24]) came to 11200; in [12] (setting [25]), 12600.
With `CC1=C(/C=C/C(C)=C/C=C/C(C)=C/CO)C(C)(C)CCC1`, the results for the inhibition in experiment [1] and in [10] were 25.6% and -7.77% (inactive), respectively. In addition, the score in [2] was -0.82. Besides, the rescue above control in experiment [3] was determined as 28.1. Also, the cytochrome c release ratio in experiment [4] was determined as 1.19. Besides, the inhibition of aggregation in [5] was found to be 88.9%. The glutamate uptake change in experiment [6] was -6.81%. In experiment [8], the aggregation suppression score came to 0.11. For the same compound, the parasite load remaining in [9] was 115% (inactive) and 48.9% (inactive). Besides, the viability in experiment [9] was 69.5% and 99.6%. Besides, the red/green cell ratio (normalised) in experiment [11] was 1.32 (inactive). For the same compound, the normalised cell number in experiment [11] (setting [20]) was 0.9; in experiment [11] (setting [21]), 1.18. For the same compound, the fold change in experiment [12] (setting [22]) is 0.915 (inactive); in experiment [12] (setting [23]), 2.67. The cell count was determined as 11800 in experiment [12] (setting [24]) and 12800 in [12] (setting [25]). Besides, the remaining NAD in experiment [13] was 10 nM (inactive). Moreover, the luciferase signal in experiment [14] was 48 AU (inactive).
In turn, `C[n+]1c2cc(N)ccc2cc2ccc(N)cc21` came in with a score in experiment [2] of 0.44. In experiment [3], the rescue above control came to 0. In addition, the cytochrome c release ratio in experiment [4] was 0.97. Moreover, the inhibition of aggregation in experiment [5] was found to be 91.3%. Also, the glutamate uptake change in experiment [6] is 14.1%. This compound came in with an aggregation suppression score in [8] of 0.101. In [9], the parasite load remaining was 25.5% (inactive) and -0.145% (inactive). Also, in experiment [9], the viability was 41.9% and 34.3%. Further, the inhibition in experiment [10] was -0.987% (inactive). Also, in [11], the red/green cell ratio (normalised) is 0.5 (active). The normalised cell number in experiment [11] (setting [20]) turned out to be 0.8; in experiment [11] (setting [21]), 0.4. Moreover, the fold change is 1.05 (inactive) in [12] (setting [22]) and 0.642 in experiment [12] (setting [23]). Also, the cell count was 1590 in [12] (setting [24]) and 1510 in experiment [12] (setting [25]). The remaining NAD in experiment [13] is 10 nM (inactive). Also, the luciferase signal in [14] was 24 AU (inactive).
On to `CCN(CC)Cc1ccc(Nc2ccnc3cc(Cl)ccc23)cc1O`, for which the inhibition in experiment [1] is -50.2%; in [10] it was 4.92% (inactive). The compound further came in with a score in experiment [2] of 1.49. In experiment [3], this compound had a rescue above control of 8.25. Further, the cytochrome c release ratio in experiment [4] came out at 0.74. The inhibition of aggregation in [5] stood at 65.5%. The glutamate uptake change in [6] is 1.51%. The aggregation suppression score in experiment [8] worked out at 1.68. In experiment [9], the parasite load remaining was -0.345% (active) and 0.905% (inactive). Moreover, in experiment [9], the viability was 63% and 59.3%. The red/green cell ratio (normalised) in experiment [11] was 0.8 (inactive). Besides, the normalised cell number in experiment [11] (setting [20]) came out at 1.14; in [11] (setting [21]), 0.91. For the same compound, the fold change in experiment [12] (setting [22]) is 0.936 (inactive); in [12] (setting [23]) it was 0.896. Besides, the cell count in [12] (setting [24]) amounted to 8520; in experiment [12] (setting [25]), 9100.
On to `Nc1c2ccccc2nc2ccccc12` (tested in a mixture with another compound), for which, in experiment [9], the parasite load remaining was 2.09% (inactive) and 61.1% (inactive). Besides, the viability in [9] is 97.8% and 80.2%. Further, the inhibition in experiment [10] was 3.89% (inactive). Besides, in experiment [11], the red/green cell ratio (normalised) was 0.94 (inactive). In addition, the normalised cell number in experiment [11] (setting [20]) turned out to be 1.25; in experiment [11] (setting [21]), 1.17. Besides, the fold change in [12] (setting [22]) was 1.59 (inactive); in experiment [12] (setting [23]), 1.23. Moreover, the results for the cell count in experiment [12] (setting [24]) and in [12] (setting [25]) were 1530 and 960, respectively. Further, the remaining NAD in [13] was 10 nM (inactive). Also, in [14], the luciferase signal is 80 AU (inactive).
`CC(=O)Nc1ccc(OC(=O)c2ccccc2O)cc1`: the inhibition in experiment [1] is -0.86%; in experiment [10], -12.6% (inactive). In addition, in experiment [2], the score came to 0.55. In experiment [3], the rescue above control was 4.5. Besides, in experiment [4], the cytochrome c release ratio was 1.29. Moreover, the inhibition of aggregation in experiment [5] came to 92.3%. The glutamate uptake change in [6] is 0.86%. In experiment [7], this compound yielded an inclusion score of 2. The same compound displayed an aggregation suppression score in [8] of 0.54. Further, the parasite load remaining in experiment [9] is 50.3% (inactive). The viability in experiment [9] was determined as 71.4%. The red/green cell ratio (normalised) in experiment [11] is 0.93 (inactive). For the same compound, the results for the normalised cell number in [11] (setting [20]) and in experiment [11] (setting [21]) were 1.16 and 1.08, respectively. In experiment [13], the remaining NAD was 10 nM (inactive). In addition, in experiment [14], the luciferase signal was 40 AU (inactive).
With `CC[C@H]1OC(=O)C[C@@H](O)[C@H](C)[C@@H](O[C@@H]2O[C@H](C)[C@@H](O[C@H]3C[C@@](C)(O)[C@@H](O)[C@H](C)O3)[C@H](N(C)C)[C@H]2O)[C@@H](CC=O)C[C@@H](C)C(=O)/C=C/C(C)=C/[C@@H]1CO[C@@H]1O[C@H](C)[C@@H](O)[C@@H](OC)[C@H]1OC`, the parasite load remaining in [9] was 131% (inactive) and 58.3% (inactive). Moreover, in experiment [9], the viability was 85.6% and 145%. Further, in [10], the inhibition was 1.55% (inactive). Moreover, the red/green cell ratio (normalised) in [11] is 1.03 (inactive). Besides, the normalised cell number in experiment [11] (setting [20]) turned out to be 1.05; in experiment [11] (setting [21]), 1.08. Moreover, the fold change is 0.905 (inactive) in experiment [12] (setting [22]) and 5.16 in experiment [12] (setting [23]). Further, the cell count in [12] (setting [24]) was determined as 12000; in experiment [12] (setting [25]), 13200. Besides, in experiment [13], the remaining NAD is 10 nM (inactive). The luciferase signal in [14] was 16 AU (inactive).
In the case of `CN(C)CCC(c1ccc(Br)cc1)c1ccccn1` (centres undefined), the period change in experiment [15] was 0.005 h (inactive). Also, the survival in experiment [16] is 1.08 (inactive). The inhibition in experiment [10] is 5% (inactive). In experiment [11], the red/green cell ratio (normalised) was 1.05 (inactive). Further, the normalised cell number was determined as 1.13 in experiment [11] (setting [20]) and 1.19 in experiment [11] (setting [21]). Further, the compound was called inactive in experiment [17]. The z-score in [18] (MELAS cybrid survival, CellTiter-Glo 48 h, stronger effect = higher value) is -0.114 (inactive) and -0.273 (inactive) and -0.659 (inactive); in [18] (Rieske KO mouse fibroblast survival, CellTiter-Glo 72 h), -0.476 and -0.248 and 0.132; in experiment [19], -0.18 (inactive) and -0.16 (inactive) and 0.035 (inactive). Moreover, the remaining NAD in experiment [13] was 10 nM (inactive). The luciferase signal in [14] is 48 AU (inactive).
